Assay outcomes as filed in PubChem BioAssay.
Rows were chosen to be rich in hits. Some 2.7% of all compounds tested hit in one or more screens of this group.
MITF TRPM1 inh = inhibitors of MITF-dependent TRPM1 promoter reporter, primary screen, cell-based, SK-MEL-5, single point, luciferase; SK-MEL-5 TRPM1 promoter luciferase, 24 h; inhibition, % at 12.5 µM; 330,000 compounds, 0.83% hits; AID 488899, 2010;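 active = mean inhibition across replicates of 60% or more, whatever share of single replicates reaches that level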
HIF-2a inh = HIF-2a reporter inhibitors, primary screen, luminescence, 786-0 RCC cells | 786-0 RCC cells HIF-2a reporter, luciferase luminescence, overnight | inhibition, % at 18.8 µM | 360,000 compounds, 0.72% hits;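 active = inhibition of the luminescence signal of 40% or more relative to plate controls, in a single-dose primary screen at 18.75 µM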
Peg3 promoter = Peg3 promoter-driven luciferase inhibitors, primary screen, cell-based, HeLa, luciferase luminescence. HeLa PEG-Prom luciferase reporter, overnight. inhibition, % at 20 µM. 360,000 compounds, 1.7% hits. AID 588405, 2011;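 active = inhibition of at least 50% at 20 µM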
KKLEB cytotox = cytotoxicity in KKLEB CF airway cells, primary screen, cytotoxicity control for CF NF-kB inhibitor project, cell-based, uHTS, fluorescence assay plates | 360,000 compounds, 0.36% hits | KKLEB CF airway cells viability, ATPlite luminescence, overnight; hits give low values; cells stimulated with P. aeruginosa culture filtrate | activity change (cytotoxicity), % at 5 µM;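 active = corrected activity change at or below -50% at 5 µM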
CF NFkB inh = inhibitors of PAF-induced NF-kB signaling, primary screen, cell-based, GFP fluorescence, uHTS | inhibition, % at 5 µM | KKLEB NF-kB-GFP reporter, GFP fluorescence overnight | AID 588850, 2011 | 360,000 compounds, 0.86% hits;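 active = at least 50% inhibition at 5 µM, scaled per plate between neutral and stimulator controls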;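 also: PAF is a Pseudomonas aeruginosa culture filtrate used as stimulus; plate controls were PAF-stimulated DMSO wells for no effect and unstimulated DMSO wells for full effect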
Shn3 3UTR inh = reduction of Shn3 3'UTR firefly luciferase signal, primary screen, Schnurri-3 inhibitor project, cell-based, Clone20 osteoblasts, set 2. AID 588674, 2011. Clone20 osteoblast Shn3 3'UTR firefly luciferase, 24 h. 360,000 compounds, 0.52% hits. inhibition, % at 12.5 µM;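 active = mean inhibition of at least 75% with every replicate also reaching 75%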;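 also: 0% = median of neutral control wells and 100% = pilot-screen positive control compound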
CF NFkB conf = inhibitors of PAF-induced NF-kB signaling, retest, confirmation, cell-based, GFP fluorescence, single concentration. shares compounds with CF NFkB inh. KKLEB CF airway cells, overnight. inhibition, % at 5 µM. 1,300 compounds, 64% hits; in the data active = inhibition above about 40%;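 also: stimulus PAF is a Pseudomonas aeruginosa filtrate and not platelet activating factor; plate controls were DMSO wells with stimulus for no effect and unstimulated DMSO wells for full effect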
An asterisk follows results filed as active.

How did CC(=O)Nc1ccc(-c2ccnc3c2CC(C(=O)Nc2cccc(N(C)C)c2)O3)cc1 (stereo unspecified) do in these assays?
HIF-2a inh: 20; Peg3 promoter: 11; KKLEB cytotox: -9; CF NFkB inh: 7; Shn3 3UTR inh: -3

What do the screens show for `CCOc1ccccc1N1CCN(C(=O)c2cc(-c3cc(OC)ccc3OC)nc3ccccc23)CC1`?
MITF TRPM1 inh: -5; HIF-2a inh: 12; Peg3 promoter: 44; KKLEB cytotox: -6; CF NFkB inh: 65*; Shn3 3UTR inh: 6; CF NFkB conf: 63*

How did O=C(c1cncc(Br)c1)N1CCc2ccccc2C1 do in these assays?
MITF TRPM1 inh: 5; HIF-2a inh: -2; Peg3 promoter: -5; KKLEB cytotox: -3; CF NFkB inh: 51*; Shn3 3UTR inh: 2; CF NFkB conf: 56*

What do the screens show for `Cc1cc2nc(-c3ccc(C#N)cc3)c(Cc3ccsc3)n2c(C)c1Br`?
HIF-2a inh: -53

What do the screens show for `CC1(C(=O)NCc2ccccc2)CSCC(=O)N1Cc1cccs1` (stereo unspecified)?
HIF-2a inh: 6

What do the screens show for `COc1cccc(-c2ccc3ncnc(NCc4cccc(C)c4)c3c2)c1`?
MITF TRPM1 inh: 0; HIF-2a inh: 24; Peg3 promoter: 19; KKLEB cytotox: -8; CF NFkB inh: 69*; Shn3 3UTR inh: 9; CF NFkB conf: 62*

What do the screens show for `Cc1cc(C)n2c(Nc3ccc4c(c3)OCCO4)c(CCc3ccccc3)nc2n1`?
HIF-2a inh: -49

How did CC(C)COc1ccc(-c2nnc(-c3ccncc3)o2)cc1 do in these assays?
MITF TRPM1 inh: -52; HIF-2a inh: -205; Peg3 promoter: -262; KKLEB cytotox: 7; CF NFkB inh: -21; Shn3 3UTR inh: -27

Results for Cc1c(N=C2N=C(NC(=O)Nc3ccc(Cl)cc3)c3ccccc32)c(=O)n(-c2ccccc2)n1C ?
MITF TRPM1 inh: 45; HIF-2a inh: 1; Peg3 promoter: 19; KKLEB cytotox: -41; CF NFkB inh: 51*; Shn3 3UTR inh: 3; CF NFkB conf: 18

How did N#C/C(=C\c1ccc(-c2ccc(F)cc2)o1)C(=O)Nc1nc(-c2cccs2)cs1 do in these assays?
MITF TRPM1 inh: -11; HIF-2a inh: -6; Peg3 promoter: 10; KKLEB cytotox: -34; CF NFkB inh: 32; Shn3 3UTR inh: 6

What do the screens show for `CC1(C(=O)NS(=O)(=O)c2ccccc2C(F)(F)F)CCN1C(=O)CCC1CCCC1` (stereo unspecified)?
HIF-2a inh: 2; Peg3 promoter: 2; KKLEB cytotox: 5; CF NFkB inh: -24; Shn3 3UTR inh: -7

Results for C[C@H](O)[C@@H]1CN2CCc3c([nH]c4ccc(-c5ccc6c(c5)OCO6)cc34)[C@@H]2C[C@@H]1N(C)C(=O)Nc1ccc(F)cc1 ?
HIF-2a inh: -8; Peg3 promoter: 70*; KKLEB cytotox: -40; CF NFkB inh: 65*; Shn3 3UTR inh: 22; CF NFkB conf: 52*

What do the screens show for `C=CCN(CC=C)c1ncnc2[nH]ncc12`?
MITF TRPM1 inh: -16; HIF-2a inh: 15; Peg3 promoter: 13; KKLEB cytotox: 3; CF NFkB inh: 65*; Shn3 3UTR inh: 5; CF NFkB conf: 63*

How did Cc1ccc(C(=O)COc2cc(O)c3c(=O)cc(-c4ccccc4)oc3c2)cc1 do in these assays?
MITF TRPM1 inh: -4; HIF-2a inh: 20; Peg3 promoter: 9; KKLEB cytotox: -44; CF NFkB inh: 69*; Shn3 3UTR inh: 19; CF NFkB conf: 43*

How did C=CC[C@@H](CC(=O)N(CCO)Cc1ccccc1)C(=O)NC[C@H](OC(=O)[C@@H](CC=C)Cc1ccc(F)cc1)c1ccccc1 do in these assays?
MITF TRPM1 inh: 9; HIF-2a inh: -12; Peg3 promoter: 71*; KKLEB cytotox: -4; CF NFkB inh: 73*; Shn3 3UTR inh: 18; CF NFkB conf: 92*

What do the screens show for `COc1ccc(CNC(=O)/C=C/c2ccccc2[N+](=O)[O-])cc1`?
MITF TRPM1 inh: 2; HIF-2a inh: -61; Peg3 promoter: -33; KKLEB cytotox: -15; CF NFkB inh: -12; Shn3 3UTR inh: -9

What do the screens show for `COc1ccc(C2=Nn3c(nnc3-c3ccccc3OC)SC2)cc1OC1CCOC1` (stereo unspecified)?
MITF TRPM1 inh: 63*; HIF-2a inh: 36; Peg3 promoter: 6; KKLEB cytotox: -3; CF NFkB inh: 58*; Shn3 3UTR inh: 12; CF NFkB conf: 81*

How did CCCCCCc1cc2cc(C(=O)OCC)c(=O)oc2cc1O do in these assays?
MITF TRPM1 inh: 3; HIF-2a inh: -45; Peg3 promoter: 27; KKLEB cytotox: -32; CF NFkB inh: 53*; Shn3 3UTR inh: 25; CF NFkB conf: 78*

What do the screens show for `Cc1c(CC(=O)N[C@@H](CCCNC(N)=O)C(=O)O)c(=O)oc2cc3oc4c(c3cc12)CCCC4`?
MITF TRPM1 inh: -12; HIF-2a inh: 6; Peg3 promoter: 12; KKLEB cytotox: -19; CF NFkB inh: -5; Shn3 3UTR inh: 1

Results for N#C/C(=C/c1ccc(CNC(=O)C(=O)Nc2cc(Cl)cc(Cl)c2)o1)C(=O)NCc1cccnc1 ?
MITF TRPM1 inh: 40; HIF-2a inh: 13; Peg3 promoter: 92*; KKLEB cytotox: -46; CF NFkB inh: 54*; Shn3 3UTR inh: 30; CF NFkB conf: 45*

What do the screens show for `O=C(c1ccncc1)N1CCc2ccccc2C1`?
MITF TRPM1 inh: 15; HIF-2a inh: -13; Peg3 promoter: -10; KKLEB cytotox: 10; CF NFkB inh: -5; Shn3 3UTR inh: -1

How did Nc1nccc(SCc2ccc(Cl)cc2Cl)n1 do in these assays?
MITF TRPM1 inh: 5; HIF-2a inh: -34; Peg3 promoter: 11; KKLEB cytotox: -15; CF NFkB inh: 57*; Shn3 3UTR inh: 42; CF NFkB conf: 55*

How did COc1ccc2[nH]cc(C(=O)CN3CC(C)CC(C)C3)c2c1 (stereo unspecified) do in these assays?
MITF TRPM1 inh: 5; HIF-2a inh: 5; Peg3 promoter: -10; KKLEB cytotox: -3; CF NFkB inh: 4; Shn3 3UTR inh: -13
